Columns and labels:
Assay in all cases: DAPPL (digital affinity profiling via proximity ligation, sequencing); 10 mM Tris-HCl pH 7.5, 50 mM NaCl, 1 mM DTT, 4% glycerol, room temperature, 30 min; GST-TFs on glutathione beads, 16-mer random dsDNA library, 0.1% formaldehyde crosslink after washing; high values mean tight binding
[1] = biological target: T1, FEV (Homo sapiens, UniProt Q99581 1-238); conditions: protein: recombinant; tags: N-terminal GST; dsDNA, one strand shown
T1 sequence: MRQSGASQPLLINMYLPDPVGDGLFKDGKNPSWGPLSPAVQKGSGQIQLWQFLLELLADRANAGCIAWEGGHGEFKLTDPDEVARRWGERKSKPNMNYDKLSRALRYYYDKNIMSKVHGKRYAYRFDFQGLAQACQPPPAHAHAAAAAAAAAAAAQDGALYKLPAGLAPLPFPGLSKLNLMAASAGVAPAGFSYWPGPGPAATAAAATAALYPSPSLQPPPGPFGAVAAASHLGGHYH
Outline: (§1)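 Human transcription factors were made in yeast as GST fusions, captured on glutathione beads and barcoded with DNA. With a tag-only sample included, the pool was incubated with 200 nmole of a random double-stranded 16-mer DNA library in Tris/NaCl/DTT/glycerol buffer at room temperature for 30 min, then crosslinked with 0.1% formaldehyde after washing, ligated by proximity, amplified and sequenced. For binding signal, each hexamer's read frequency for a factor is divided by its frequency for the tag-only sample.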

[2] = biological target: ETV5 (Homo sapiens, UniProt P41161 1-510); conditions: protein: recombinant; tags: N-terminal GST; dsDNA, one strand shown
ETV5, sequence (P41161 whole entry): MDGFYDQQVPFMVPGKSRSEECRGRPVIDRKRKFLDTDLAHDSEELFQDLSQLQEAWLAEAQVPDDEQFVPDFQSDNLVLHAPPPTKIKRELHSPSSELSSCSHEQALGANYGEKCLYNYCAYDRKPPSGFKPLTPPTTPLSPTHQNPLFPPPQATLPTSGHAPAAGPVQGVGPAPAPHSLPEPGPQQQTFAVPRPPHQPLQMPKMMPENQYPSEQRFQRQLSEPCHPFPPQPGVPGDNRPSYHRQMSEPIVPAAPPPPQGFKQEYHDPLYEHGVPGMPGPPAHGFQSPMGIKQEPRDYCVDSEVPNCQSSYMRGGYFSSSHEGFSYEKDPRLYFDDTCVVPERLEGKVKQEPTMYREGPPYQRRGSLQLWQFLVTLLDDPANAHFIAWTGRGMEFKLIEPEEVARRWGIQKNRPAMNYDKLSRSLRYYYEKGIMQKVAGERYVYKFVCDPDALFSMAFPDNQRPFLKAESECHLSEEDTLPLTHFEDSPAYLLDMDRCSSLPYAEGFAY
Outline: as §1

[3] = biological target: HSF1 (Homo sapiens, UniProt Q00613 1-529); conditions: protein: recombinant; tags: N-terminal GST; chain copies: 3; dsDNA, one strand shown
HSF1, sequence (Q00613 whole entry): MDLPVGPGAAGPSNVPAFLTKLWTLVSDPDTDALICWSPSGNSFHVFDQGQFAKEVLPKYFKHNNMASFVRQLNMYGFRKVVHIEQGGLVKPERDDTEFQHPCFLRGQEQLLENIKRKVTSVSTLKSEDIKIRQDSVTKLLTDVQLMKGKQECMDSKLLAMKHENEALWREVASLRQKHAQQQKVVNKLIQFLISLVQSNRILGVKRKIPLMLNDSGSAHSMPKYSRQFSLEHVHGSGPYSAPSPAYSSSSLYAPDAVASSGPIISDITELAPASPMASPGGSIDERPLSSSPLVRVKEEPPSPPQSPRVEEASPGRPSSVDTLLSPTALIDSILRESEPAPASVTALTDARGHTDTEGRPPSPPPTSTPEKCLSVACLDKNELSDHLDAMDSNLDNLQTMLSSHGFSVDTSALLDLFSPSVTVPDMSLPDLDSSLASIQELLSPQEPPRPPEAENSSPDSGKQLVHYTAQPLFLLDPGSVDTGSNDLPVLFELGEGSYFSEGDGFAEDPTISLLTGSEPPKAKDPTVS
Outline: as §1

[4] = biological target: T2, SPIC (Homo sapiens, UniProt Q8N5J4 1-248); conditions: protein: recombinant; tags: N-terminal GST; dsDNA, one strand shown
T2 sequence: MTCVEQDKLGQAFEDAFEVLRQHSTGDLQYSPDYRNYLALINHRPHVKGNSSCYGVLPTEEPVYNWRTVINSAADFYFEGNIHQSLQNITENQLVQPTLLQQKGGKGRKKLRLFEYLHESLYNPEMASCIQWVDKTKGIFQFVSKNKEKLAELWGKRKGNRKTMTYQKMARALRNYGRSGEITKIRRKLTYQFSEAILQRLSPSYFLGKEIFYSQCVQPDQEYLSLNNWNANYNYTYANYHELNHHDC
Outline: as §1

[5] = biological target: ELF4 (Homo sapiens, UniProt Q99607 1-663); conditions: protein: recombinant; tags: N-terminal GST; dsDNA, one strand shown
ELF4, sequence (Q99607 whole entry): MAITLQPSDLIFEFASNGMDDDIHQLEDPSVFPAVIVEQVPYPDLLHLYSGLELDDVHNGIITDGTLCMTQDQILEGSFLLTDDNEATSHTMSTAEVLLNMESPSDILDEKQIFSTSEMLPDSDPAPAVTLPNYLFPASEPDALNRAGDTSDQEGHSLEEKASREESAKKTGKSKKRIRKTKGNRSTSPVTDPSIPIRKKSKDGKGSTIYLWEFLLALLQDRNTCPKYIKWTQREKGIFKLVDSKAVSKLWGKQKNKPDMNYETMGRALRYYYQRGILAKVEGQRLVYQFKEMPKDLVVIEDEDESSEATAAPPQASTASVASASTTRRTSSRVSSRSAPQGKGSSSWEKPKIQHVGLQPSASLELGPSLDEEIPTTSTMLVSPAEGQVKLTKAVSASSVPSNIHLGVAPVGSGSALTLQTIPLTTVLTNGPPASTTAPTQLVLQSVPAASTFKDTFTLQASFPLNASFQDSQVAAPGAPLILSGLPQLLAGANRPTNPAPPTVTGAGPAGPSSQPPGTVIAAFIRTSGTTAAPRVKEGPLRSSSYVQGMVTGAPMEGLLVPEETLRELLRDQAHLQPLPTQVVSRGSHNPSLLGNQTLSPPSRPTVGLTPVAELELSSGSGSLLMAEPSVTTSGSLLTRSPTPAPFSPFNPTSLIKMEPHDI
Outline: as §1

[6] = biological target: T3, ELK4 (Homo sapiens, UniProt P28324-2 1-405); conditions: protein: recombinant; tags: N-terminal GST; dsDNA, one strand shown
T3 sequence: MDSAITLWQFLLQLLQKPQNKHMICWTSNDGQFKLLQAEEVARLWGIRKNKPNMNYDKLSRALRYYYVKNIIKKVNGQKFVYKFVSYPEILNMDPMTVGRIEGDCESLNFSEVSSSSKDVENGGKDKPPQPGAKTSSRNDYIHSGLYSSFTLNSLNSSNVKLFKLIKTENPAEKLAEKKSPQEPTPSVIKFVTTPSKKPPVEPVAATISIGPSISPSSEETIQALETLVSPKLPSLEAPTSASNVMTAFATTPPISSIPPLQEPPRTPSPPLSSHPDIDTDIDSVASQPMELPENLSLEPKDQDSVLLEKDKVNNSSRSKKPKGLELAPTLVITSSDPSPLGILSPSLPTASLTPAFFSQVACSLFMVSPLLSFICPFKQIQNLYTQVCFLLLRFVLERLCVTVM
Outline: as §1

[7] = biological target: T4, ETV2 (Homo sapiens, UniProt O00321 1-342); conditions: protein: recombinant; tags: N-terminal GST; dsDNA, one strand shown
T4 sequence: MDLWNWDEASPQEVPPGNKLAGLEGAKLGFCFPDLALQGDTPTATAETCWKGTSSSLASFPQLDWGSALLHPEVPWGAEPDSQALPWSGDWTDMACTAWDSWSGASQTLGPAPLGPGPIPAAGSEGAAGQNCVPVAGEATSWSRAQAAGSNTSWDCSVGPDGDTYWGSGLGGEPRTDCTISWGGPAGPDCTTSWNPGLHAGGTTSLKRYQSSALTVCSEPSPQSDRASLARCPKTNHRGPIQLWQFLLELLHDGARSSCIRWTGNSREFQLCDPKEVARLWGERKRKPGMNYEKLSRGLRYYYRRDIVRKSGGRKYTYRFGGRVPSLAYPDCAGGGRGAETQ
Outline: as §1

[8] = biological target: T5, ELF3 (Homo sapiens, UniProt P78545 1-371); conditions: protein: recombinant; tags: N-terminal GST; dsDNA, one strand shown
T5 sequence: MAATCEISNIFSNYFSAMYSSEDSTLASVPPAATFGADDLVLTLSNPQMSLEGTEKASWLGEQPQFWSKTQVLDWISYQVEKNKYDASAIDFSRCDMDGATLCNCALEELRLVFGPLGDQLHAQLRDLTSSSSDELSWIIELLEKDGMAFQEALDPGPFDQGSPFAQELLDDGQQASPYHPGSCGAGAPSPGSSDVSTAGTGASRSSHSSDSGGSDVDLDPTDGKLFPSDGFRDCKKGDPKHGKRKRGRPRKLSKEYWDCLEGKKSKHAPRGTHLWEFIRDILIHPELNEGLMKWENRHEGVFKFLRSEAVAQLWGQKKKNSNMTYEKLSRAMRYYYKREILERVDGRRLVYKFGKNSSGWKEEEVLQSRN
Outline: as §1

[9] = biological target: CRX (Homo sapiens, UniProt O43186 1-299); conditions: protein: recombinant; tags: N-terminal GST; dsDNA, one strand shown
CRX, sequence (O43186 whole entry): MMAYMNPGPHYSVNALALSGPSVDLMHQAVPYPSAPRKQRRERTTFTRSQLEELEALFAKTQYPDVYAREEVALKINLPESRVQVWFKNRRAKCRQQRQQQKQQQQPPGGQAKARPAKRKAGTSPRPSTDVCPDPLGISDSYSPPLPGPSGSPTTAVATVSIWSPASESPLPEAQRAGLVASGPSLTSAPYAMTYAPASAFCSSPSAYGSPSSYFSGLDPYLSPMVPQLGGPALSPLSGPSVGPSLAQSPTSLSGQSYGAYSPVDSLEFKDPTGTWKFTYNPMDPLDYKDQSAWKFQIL
Outline: as §1

[10] = biological target: ETV1 (Homo sapiens, UniProt P50549 1-477); conditions: protein: recombinant; tags: N-terminal GST; dsDNA, one strand shown
ETV1, sequence (P50549 whole entry): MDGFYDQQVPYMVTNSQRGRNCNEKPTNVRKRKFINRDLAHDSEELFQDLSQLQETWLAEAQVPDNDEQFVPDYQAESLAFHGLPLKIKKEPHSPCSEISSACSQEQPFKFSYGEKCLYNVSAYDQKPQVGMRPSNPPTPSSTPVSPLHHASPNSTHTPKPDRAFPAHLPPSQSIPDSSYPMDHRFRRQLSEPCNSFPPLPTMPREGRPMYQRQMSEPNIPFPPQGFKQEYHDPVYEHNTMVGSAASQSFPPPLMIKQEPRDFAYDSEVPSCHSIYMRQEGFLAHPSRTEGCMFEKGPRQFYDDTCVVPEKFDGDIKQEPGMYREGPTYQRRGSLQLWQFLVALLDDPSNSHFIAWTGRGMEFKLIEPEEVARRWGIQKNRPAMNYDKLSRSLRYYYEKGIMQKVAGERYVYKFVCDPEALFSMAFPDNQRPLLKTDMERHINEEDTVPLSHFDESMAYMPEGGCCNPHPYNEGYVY
Outline: as §1

[11] = biological target: T6, ERF (Homo sapiens, UniProt P50548 1-548); conditions: protein: recombinant; tags: N-terminal GST; dsDNA, one strand shown
T6 sequence: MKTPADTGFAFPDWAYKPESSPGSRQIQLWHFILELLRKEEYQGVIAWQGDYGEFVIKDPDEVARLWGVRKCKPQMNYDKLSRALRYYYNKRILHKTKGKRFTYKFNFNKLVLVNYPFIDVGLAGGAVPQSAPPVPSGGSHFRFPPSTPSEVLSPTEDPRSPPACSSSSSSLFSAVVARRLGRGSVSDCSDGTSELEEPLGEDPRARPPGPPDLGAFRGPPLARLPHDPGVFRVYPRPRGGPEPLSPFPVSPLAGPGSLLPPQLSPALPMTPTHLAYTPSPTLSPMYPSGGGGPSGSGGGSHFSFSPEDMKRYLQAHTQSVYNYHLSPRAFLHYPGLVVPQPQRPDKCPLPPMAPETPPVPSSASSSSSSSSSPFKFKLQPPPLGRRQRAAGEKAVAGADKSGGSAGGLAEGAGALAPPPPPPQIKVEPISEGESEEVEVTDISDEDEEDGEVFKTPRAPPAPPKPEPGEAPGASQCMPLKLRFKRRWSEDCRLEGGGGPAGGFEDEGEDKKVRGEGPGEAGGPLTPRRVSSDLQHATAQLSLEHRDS
Outline: as §1

[12] = biological target: T7, ETV3L (Homo sapiens, UniProt Q6ZN32 1-361); conditions: protein: recombinant; tags: N-terminal GST; dsDNA, one strand shown
T7 sequence: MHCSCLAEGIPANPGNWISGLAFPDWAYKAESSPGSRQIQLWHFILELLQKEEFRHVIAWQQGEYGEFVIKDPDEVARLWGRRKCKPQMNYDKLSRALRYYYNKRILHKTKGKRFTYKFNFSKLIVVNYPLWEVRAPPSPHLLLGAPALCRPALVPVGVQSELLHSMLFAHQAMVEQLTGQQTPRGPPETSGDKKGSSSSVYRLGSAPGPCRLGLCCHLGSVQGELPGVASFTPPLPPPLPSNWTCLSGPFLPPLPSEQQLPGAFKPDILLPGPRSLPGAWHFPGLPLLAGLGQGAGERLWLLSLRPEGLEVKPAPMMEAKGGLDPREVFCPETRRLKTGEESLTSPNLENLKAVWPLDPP
Outline: as §1

[13] = biological target: T8, ETS2 (Homo sapiens, UniProt P15036 1-469); conditions: protein: recombinant; tags: N-terminal GST; dsDNA, one strand shown
T8 sequence: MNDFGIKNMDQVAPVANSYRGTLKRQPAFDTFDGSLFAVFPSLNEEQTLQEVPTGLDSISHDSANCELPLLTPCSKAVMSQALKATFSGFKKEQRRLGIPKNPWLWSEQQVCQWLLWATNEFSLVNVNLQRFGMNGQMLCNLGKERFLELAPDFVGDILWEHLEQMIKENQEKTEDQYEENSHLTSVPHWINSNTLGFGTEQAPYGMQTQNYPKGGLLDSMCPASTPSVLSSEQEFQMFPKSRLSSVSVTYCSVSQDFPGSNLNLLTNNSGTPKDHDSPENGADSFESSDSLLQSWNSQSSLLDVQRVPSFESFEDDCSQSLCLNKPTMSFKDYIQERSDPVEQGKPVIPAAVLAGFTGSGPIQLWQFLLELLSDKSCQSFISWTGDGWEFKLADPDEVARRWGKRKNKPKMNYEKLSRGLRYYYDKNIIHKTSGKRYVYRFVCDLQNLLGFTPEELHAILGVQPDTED
Outline: as §1

[14] = biological target: T9, SPDEF (Homo sapiens, UniProt O95238 1-335); conditions: protein: recombinant; tags: N-terminal GST; dsDNA, one strand shown
T9 sequence: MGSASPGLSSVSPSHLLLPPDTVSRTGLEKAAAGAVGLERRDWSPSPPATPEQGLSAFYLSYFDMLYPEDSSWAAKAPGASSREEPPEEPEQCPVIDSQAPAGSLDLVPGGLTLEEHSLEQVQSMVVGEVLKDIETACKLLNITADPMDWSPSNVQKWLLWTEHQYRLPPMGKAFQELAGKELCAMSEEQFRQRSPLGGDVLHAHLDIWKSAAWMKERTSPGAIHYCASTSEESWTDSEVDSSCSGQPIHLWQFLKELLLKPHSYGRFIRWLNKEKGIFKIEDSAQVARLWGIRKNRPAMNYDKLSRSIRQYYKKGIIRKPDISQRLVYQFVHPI
Outline: as §1

[15] = biological target: T10, ETV7 (Homo sapiens, UniProt Q9Y603 1-341); conditions: protein: recombinant; tags: N-terminal GST; dsDNA, one strand shown
T10 sequence: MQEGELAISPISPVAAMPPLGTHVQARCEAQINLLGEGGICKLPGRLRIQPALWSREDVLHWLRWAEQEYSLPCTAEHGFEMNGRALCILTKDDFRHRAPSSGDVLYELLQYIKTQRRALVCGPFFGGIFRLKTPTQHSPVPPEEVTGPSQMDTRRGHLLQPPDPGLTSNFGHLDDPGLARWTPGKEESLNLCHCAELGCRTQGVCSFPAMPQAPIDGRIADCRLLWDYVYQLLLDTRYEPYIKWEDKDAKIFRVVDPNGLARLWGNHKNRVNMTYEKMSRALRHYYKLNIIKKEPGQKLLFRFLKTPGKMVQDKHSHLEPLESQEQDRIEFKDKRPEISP
Outline: as §1

[16] = biological target: T11, ELF5 (Homo sapiens, UniProt Q9UKW6-2 1-255); conditions: protein: recombinant; tags: N-terminal GST; dsDNA, one strand shown
T11 sequence: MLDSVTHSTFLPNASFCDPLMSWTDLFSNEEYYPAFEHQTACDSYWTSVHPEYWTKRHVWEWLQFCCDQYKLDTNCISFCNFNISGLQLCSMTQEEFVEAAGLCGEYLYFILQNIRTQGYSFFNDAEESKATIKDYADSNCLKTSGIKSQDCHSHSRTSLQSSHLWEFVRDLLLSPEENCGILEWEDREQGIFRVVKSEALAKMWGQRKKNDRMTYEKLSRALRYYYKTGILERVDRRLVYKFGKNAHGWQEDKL
Outline: as §1

[17] = biological target: T12, ETV3 (Homo sapiens, UniProt P41162-2 1-143); conditions: protein: recombinant; tags: N-terminal GST; dsDNA, one strand shown
T12 sequence: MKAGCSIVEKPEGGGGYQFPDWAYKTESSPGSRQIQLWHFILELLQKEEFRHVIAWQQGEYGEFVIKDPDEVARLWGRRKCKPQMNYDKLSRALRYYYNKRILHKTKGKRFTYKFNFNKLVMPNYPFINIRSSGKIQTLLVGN
Outline: as §1

[18] = biological target: ETV6 (Homo sapiens, UniProt P41212 1-452); conditions: protein: recombinant; tags: N-terminal GST; dsDNA, one strand shown
ETV6, sequence (P41212 whole entry): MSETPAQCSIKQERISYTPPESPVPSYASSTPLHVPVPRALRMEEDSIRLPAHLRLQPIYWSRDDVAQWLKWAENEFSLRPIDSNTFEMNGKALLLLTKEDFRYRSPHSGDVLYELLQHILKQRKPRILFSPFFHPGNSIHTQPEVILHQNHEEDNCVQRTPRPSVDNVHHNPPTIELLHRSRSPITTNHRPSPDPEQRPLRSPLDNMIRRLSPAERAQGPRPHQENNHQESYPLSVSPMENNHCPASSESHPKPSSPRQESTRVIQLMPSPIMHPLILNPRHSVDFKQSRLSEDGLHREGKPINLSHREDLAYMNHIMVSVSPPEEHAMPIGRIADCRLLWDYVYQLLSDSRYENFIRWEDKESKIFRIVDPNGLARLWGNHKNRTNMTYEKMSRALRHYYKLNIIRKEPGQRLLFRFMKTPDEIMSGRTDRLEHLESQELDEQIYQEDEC
Outline: as §1

TTTGCT was tested, and the binding signal [1] was 1.16 fold enrichment (6-mer frequency, TF over GST control), the binding signal [2] was 1.2 fold enrichment (6-mer frequency, TF over GST control) and the binding signal [3] was 1.47 fold enrichment (6-mer frequency, TF over GST control). For the same sequence, the binding signal [4] was 1.22 fold enrichment (6-mer frequency, TF over GST control), the binding signal [5] was 1.27 fold enrichment (6-mer frequency, TF over GST control) and the binding signal [6] was 1.36 fold enrichment (6-mer frequency, TF over GST control). For the same sequence, the binding signal [7] was 1.39 fold enrichment (6-mer frequency, TF over GST control), the binding signal [8] was 1.33 fold enrichment (6-mer frequency, TF over GST control) and the binding signal [9] was 1.45 fold enrichment (6-mer frequency, TF over GST control). The binding signal [10] was 1.18 fold enrichment (6-mer frequency, TF over GST control), the binding signal [11] was 1.39 fold enrichment (6-mer frequency, TF over GST control) and the binding signal [12] was 1.22 fold enrichment (6-mer frequency, TF over GST control). For the same sequence, the binding signal [13] was 1.32 fold enrichment (6-mer frequency, TF over GST control), the binding signal [14] was 1.16 fold enrichment (6-mer frequency, TF over GST control) and the binding signal [15] was 1.38 fold enrichment (6-mer frequency, TF over GST control). For the same sequence, the binding signal [16] was 1.16 fold enrichment (6-mer frequency, TF over GST control), the binding signal [17] was 1.24 fold enrichment (6-mer frequency, TF over GST control) and the binding signal [18] was 1.14 fold enrichment (6-mer frequency, TF over GST control).
